Assay outcomes deposited in PubChem by National Center for Advancing Translational Sciences (NCATS).
GoLoco inh red – inhibitors of human Gai1-RGS12 GoLoco interaction (red fluorophore) | Gai1:RGS12 GoLoco peptide FP, rhodamine, 10 min | Potency, µM (series often up to 61.6 µM), without a hit: at the highest dose activity, negative = inhibition, most hits filed as inhibitors | actives 0.44% (n = 230,000) | P63096; active means well fitted inhibition curve with a large enough effect, not every such curve was filed as active; inactive means no such curve, though single readings can be large or run the other way; further: potency means the concentration at half of the fitted maximal effect; nearly all actives have a fitted effect of over 30% in size
Target sequence (P63096 whole entry, looked up): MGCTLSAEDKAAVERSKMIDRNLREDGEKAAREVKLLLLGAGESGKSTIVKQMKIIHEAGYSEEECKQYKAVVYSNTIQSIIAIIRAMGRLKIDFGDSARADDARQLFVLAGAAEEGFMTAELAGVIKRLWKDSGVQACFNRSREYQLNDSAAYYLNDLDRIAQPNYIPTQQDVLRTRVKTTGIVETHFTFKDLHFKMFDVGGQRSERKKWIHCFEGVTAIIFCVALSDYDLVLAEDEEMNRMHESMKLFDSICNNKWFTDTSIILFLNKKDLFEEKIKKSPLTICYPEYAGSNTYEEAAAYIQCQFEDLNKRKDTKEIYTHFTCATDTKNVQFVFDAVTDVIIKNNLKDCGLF
FBPA coupling cs – inhibits coupling enzyme system, counter-screen for aldolase hits; coupling enzyme system counterscreen, AmpLite Red fluorescence; actives 0.67% (n = 290,000); activity change, negative = inhibition, % at 58.2 µM, hits read low; in the data active means activity change below about -30%
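Activity here indicates interference with the coupling reaction, not aldolase inhibition. Compounds at 57.5 uM final met coupling enzymes for 10 min at RT; substrate and AmpLite Red detection followed, with a 525/598 nm fluorescence read after 20 min.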
NPSR antag – neuropeptide S receptor (human) antagonism, cAMP | actives 1% (n = 220,000) | CHO-NPSR cells, cAMP TR-FRET, antagonist mode | AID 1461 | Potency, µM (doses to about 38.3 µM), for the others: at the top dose activity change, negative = inhibition, actives largely listed as inhibitors; further: potency means the concentration at half of the fitted maximal effect; nearly all actives have a fitted effect of over 50% in size
JMJD2E inh – blocks human JMJD2E demethylase activity | B2RXH2 | JMJD2E catalytic domain, FDH-coupled NADH fluorescence (FDH is formaldehyde dehydrogenase) | Potency, µM (top dose mostly 57.1 µM), for inactives: at the top dose activity change, negative = inhibition, most hits filed as inhibitors | actives 1.6% (n = 230,000) | AID 2147; active means well fitted inhibition curve with a large enough effect, not every such curve was filed as active; inconclusive means small, poorly fitted or top-dose-only effect, or another doubt; inactive means no such curve, though single readings can be large or run the other way;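 further: potency means the concentration at half of the fitted maximal effect; 0% = wells with enzyme and -100% = buffer wells without enzyme; nearly all actives have a fitted effect of over 50% in size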
Target sequence (B2RXH2 1-337 limits assumed): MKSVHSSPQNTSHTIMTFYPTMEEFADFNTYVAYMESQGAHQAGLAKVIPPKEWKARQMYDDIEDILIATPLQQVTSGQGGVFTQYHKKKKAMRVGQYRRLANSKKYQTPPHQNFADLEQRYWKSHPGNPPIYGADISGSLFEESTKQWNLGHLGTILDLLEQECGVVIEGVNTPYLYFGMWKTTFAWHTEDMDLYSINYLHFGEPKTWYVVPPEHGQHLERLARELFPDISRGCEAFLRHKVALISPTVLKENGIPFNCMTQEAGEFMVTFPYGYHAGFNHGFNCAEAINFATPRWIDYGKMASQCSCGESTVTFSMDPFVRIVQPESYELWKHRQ
ALDH1A1 block – ALDH1A1 (human) enzyme inhibition; Purified ALDH1A1, NADH fluorescence, propionaldehyde substrate; P00352; AID 1030; actives 7.3% (n = 220,000); Potency, µM (titrated, usually from 75.3 µM), for inactives: at the top dose activity, negative = inhibition, hits mostly inhibitors; active means well fitted inhibition curve with a large enough effect, not every such curve was filed as active; inconclusive means small, poorly fitted or top-dose-only effect, or another doubt; inactive means no such curve, though single readings can be large or run the other way;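 further: potency means the concentration at half of the fitted maximal effect; plate controls were no enzyme wells and a reference inhibitor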
Sfp PPTase inh – Sfp phosphopantetheinyl transferase inhibition; Q9F4F7; Biochemical Sfp PPTase activity, qHTS; Potency, µM, without a hit: largest response in the series, negative = inhibition, usual class: inhibitors; actives 3.5% (n = 310,000); AID 1490;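 further: the enzyme is Sfp with the accession as filed and its product quenches rhodamine fluorescence; potency means the concentration at half of the fitted maximal effect; 0% = enzyme reaction without inhibitor and -100% = no enzyme wells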
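Step 1, compound plus 15 nM Sfp-PPTase, 15 min, room temperature. Step 2, add rhodamine-CoA (5 uM) and BHQ-2-YbbR (12.5 uM). Step 3, read 525/598 nm fluorescence at 0 and 30 min.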
* hit, by the source's call; ? = inconclusive; . = not tested or not shown; [ ] = remark or other dose. Rows were chosen to be rich in hits. Some 8.5% of all compounds tested hit in one or more screens of this group. Unless noted, the call rests on the fitted dose curve; in most records, active means well fitted curve in the direction sought with a large enough effect; inconclusive means small, poorly fitted or top-dose-only effect, or another doubt; inactive means no such curve, though single readings can be large; an effect the other way counts as inactive or inconclusive. Unless noted, on the % scale 0 is the no-effect control and ±100 the full control effect.

SMILES	GoLoco inh red	FBPA coupling cs	NPSR antag	JMJD2E inh	ALDH1A1 block	Sfp PPTase inh
CC(C)(C)c1ccc(S(=O)(=O)NCc2ccc(C(=O)N3CCOCC3)cc2)cc1	-17%	2	-8%[46.1 µM]	1%	11µM*	8%
COc1ccc2c(c1OC)C(Cc1ccccc1)N1CCc3cc4c(cc3C1=C2)OCO4 (configuration not stated)	22%	-33*	.	-2%	?	50µM*
Cc1cccc(C(=O)Nc2ccc(C(=O)N/N=C/c3ccc(C)o3)cc2)c1	.	0	.	.	.	-12%
c1ccc(CNc2ncnc3c2cnn3Cc2ccccc2)cc1	1%	1	-9%	-9%	?	9%
O=C(/C=C/Sc1ccc(C(F)(F)F)cn1)c1ccccc1	-21%	3	-49%	-7%	.	-13%
CCc1ccccc1Nc1nn2c(=O)c3ccc(C(=O)NCc4ccccn4)cc3nc2s1	.	3	.	.	.	18%
CCc1c2c(nc3ccc4c(c13)OCCO4)-c1nc3ccccc3c(=O)n1C2	.	-4	.	.	.	-6%
CCOC(=O)c1cc(S(=O)(=O)N2CCC(C)CC2)cn1C	.	.	.	.	.	5%
Cc1ccc(-c2nn(-c3ccccc3)cc2NC(=O)CCl)cc1	-23%	5	-35%	?	20µM*	-14%
COc1ccc(Cl)cc1/C=C1/C(=O)ON=C1C	.	5	.	.	.	50µM*
CC(=O)c1cnc2nc(SCc3cccc(C)c3)nn2c1C	.	6	.	.	.	-7%
CCOC(=O)N1CCC(n2c(SCC(=O)NCCC3=CCCCC3)nc3ccccc3c2=O)CC1	5%	14	?	2%	13µM*	-12%
Cc1cccc(CNC(=O)CCc2nnc(C3CCCCC3)o2)c1	0%	0	-11%	-5%	1%	15%
OC[C@H]1O[C@@H](O[C@@H]2OC=C[C@H]3[C@H](O)[C@@H]4O[C@]4(CO)[C@@H]23)[C@H](O)[C@@H](O)[C@@H]1O	.	7	.	.	.	-1%
CCn1c(C(=O)N2CCC(C(=O)NCCCSC3CCCCC3)CC2)cc2sccc21	43%	1	-22%[46.1 µM]	-2%	3.2µM*	9%
CC1(C)Cc2c(sc3nc(=S)[nH]c(N)c23)CO1	.	-3	.	.	.	25µM*
COc1ccc(CC(=O)OCC(=O)Nc2ncc(Cl)cc2Cl)cc1	19%	0	-15%[46.1 µM]	-4%	3%	4%
CC(C)OC(=S)N/C(=N\S(=O)(=O)c1ccccc1)c1ccccc1	2%	0	-3%[46.1 µM]	3%	11µM*	14µM*
CCO[C@H]1OC(C(=O)O)=C[C@@H](C2CC2)[C@@H]1CCCO	14%	-1	-19%	-15%	7%	16%
Cc1cc2nc3[nH]c4c(Cl)cc(Cl)cc4c3nc2cc1C	-1%[14.2 µM]	.	.	.	-8%[13.5 µM]	.
Cc1cc(C)c2cc(C#N)c(N3CCCC3)nc2c1	-7%	1	-8%[46.1 µM]	?	?	45µM*
CCOC(=O)C(CC)n1cnc2c(nnn2-c2ccc(F)cc2)c1=O (configuration not stated)	.	-3	.	.	.	18%
CCOC(=O)/C(C#N)=C1/C=CN(C)C=N1	-7%	0	4%[46.1 µM]	3%	14µM*	6%
CCOC(=O)N(C)OC(=O)Nc1ccc(Cl)c(Cl)c1	-2%	0	20%[46.1 µM]	-1%	4µM*	11%
COc1ccc(OC)c(N(CC(=O)Nc2ccccc2C(=O)NCc2ccco2)S(C)(=O)=O)c1	1%	2	-12%[46.1 µM]	-4%	?	7%
SMILES	GoLoco inh red	FBPA coupling cs	NPSR antag	JMJD2E inh	ALDH1A1 block	Sfp PPTase inh
S=c1[nH]nc(COc2ccccc2)n1/N=C/c1c(Cl)cccc1Cl	.	3	.	.	.	-15%
Cc1nn(CC(=O)N2CCN(c3ccc(Cl)cc3)CC2)c(=O)c2cccn12	.	1	.	.	.	13%
O=C(Nc1cccs1)NC1CCCC1	85%	2	4%[46.1 µM]	3%	7.1µM*	-7%
CCN(C(=O)COC(=O)CNC(=O)c1ccc(C)c(C)c1)C1CCS(=O)(=O)C1 (configuration not stated)	-16%	10	13%	5%	25µM*	-12%
CN(C)c1ccc(SC#N)cc1	1%	2	-13%	7%	13µM*	7%
COc1ccc(-c2ccc(OC)c(C3C4C=CCCC4(C)C(=O)N3Cc3ccccc3)c2)cc1 (configuration not stated)	.	0	.	.	.	-27%
CCCCC(=O)N/N=C/c1ccc(-c2ccc([N+](=O)[O-])cc2)o1	25%	1	32%	-11%	?	-11%
CCCCn1c(SCC(=O)c2cc(OC)ccc2OC)nc2cc(S(N)(=O)=O)ccc21	13%	0	-16%[46.1 µM]	-29%	?	-9%
O=C1/C(=C\c2ccc(-c3ccccc3Cl)o2)SC(=S)N1CC1CCCO1 (configuration not stated)	25%	-2	2%[46.1 µM]	16%	1.4µM*	?
CCC(C)(C)NC(=O)CN(C(=O)CCC(=O)Nc1nccs1)c1ccccc1C	.	1	.	.	.	10%
C/C(=N\S(=O)(=O)c1ccc(C)cc1)NC(=S)Nc1ccc(C)cc1	-17%	2	-47%	-5%	?	5%
COc1cc(C(C2C(=O)CC(C)(C)CC2=O)C2C(=O)CC(C)(C)CC2=O)ccc1O	.	2	.	.	.	56µM*
Cc1occc1C(=O)n1nnc2ccccc21	-9%	3	3%[46.1 µM]	2%	7%	32µM*
Cc1cc2c(N)cccc2nn1	8.9µM*	-37*	?	?	4µM*	2µM*
O=C(Nc1ccc2cn[nH]c2c1)c1c(Cl)cccc1Cl	-8%	-8	-10%[46.1 µM]	-4%	-2%	40µM*
